# Measured values reported in the supplement of paper PMC3545927.
# Some of the results follow. The hit rate among all sequences tested is not known here.
# B1: HC1854 (peptide)
# chain: CATKPCSGSWAGNASASA
# B2: HC1970 (peptide)
# chain: CAEVTTPCSGAGNASASA
# B3: FS-2326 (peptide)
# chain: CARARREALRAGNASASA
# B4: FS-2787 (peptide)
# chain: CARRRRGALRAGNASASA
# B5: FS-2297 (peptide)
# chain: CARRRRGAPEAGNASASA
# B6: FS-2082 (peptide)
# chain: CARRRRVVPEAGNASASA
# B7: HC2110 (peptide)
# chain: CAVDVVCCSMAGNASASA
# B8: FS-575 (peptide)
# chain: CAWRNRKKKTAGNASASA
# B9: TR8 (peptide)
# chain: CAGLVPRGSGAGNASASA
# B10: HC1727 (peptide)
# chain: CAMEECSFHLAGNASASA
# B11: HC1372 (peptide)
# chain: CASYSWTGALAGNASASA
# B12: HC950 (peptide)
# chain: CASGENLPYLAGNASASA
# B13: HC176 (peptide)
# chain: CAVGGVYLLPAGNASASA
# B14: HC1243 (peptide)
# chain: CAEPDVAVLTAGNASASA
# B15: FS-2401 (peptide)
# chain: CARQQRDEETAGNASASA
# B16: FS-2322 (peptide)
# chain: CASFRRAFLIAGNASASA
# B17: FS-3194 (peptide)
# chain: CARKRRANSLAGNASASA
# B18: FS-2971 (peptide)
# chain: CARKRRAVLTAGNASASA
# B19: FS-2441 (peptide)
# chain: CARPRRILNTAGNASASA
# B20: FS-2152 (peptide)
# chain: CARKFRSGLIAGNASASA
# B21: FS-3258 (peptide)
# chain: CARKRRALLIAGNASASA
# B22: FS-2700 (peptide)
# chain: CARKRRNLETAGNASASA
# B23: HC1382 (peptide)
# chain: CAINALSNSLAGNASASA
# B24: HC1325 (peptide)
# chain: CAKKRTVVLTAGNASASA
# B25: HC1481 (peptide)
# chain: CATRCFDSTVAGNASASA
# B26: HC611 (peptide)
# chain: CAILQASLLKAGNASASA
# B27: HC2560 (peptide)
# chain: CASTPCSACLAGNASASA
# B28: HC2264 (peptide)
# chain: CAILEVVTSTAGNASASA
# B29: HC1698 (peptide)
# chain: CAMTECSQHLAGNASASA
# B30: HC2018 (peptide)
# chain: CAVTCCSMSYAGNASASA
# B31: HC1367 (peptide)
# chain: CANAEDVVCCAGNASASA
# B32: HC222 (peptide)
# chain: CAIDTLTCGFAGNASASA
# B33: FS-171 (peptide)
# chain: CAISERQARFAGNASASA
# B34: FS-832 (peptide)
# chain: CANCSREARGAGNASASA
# B35: FS-551 (peptide)
# chain: CANCSRKRRTAGNASASA
# B36: FS-539 (peptide)
# chain: CAIDRRIARFAGNASASA
# B37: FS-1147 (peptide)
# chain: CAPGSRKRRTAGNASASA
# B38: HC313 (peptide)
# chain: CANCSIYPGHAGNASASA
# B39: FS-208 (peptide)
# chain: CAVVNRKARFAGNASASA
# B40: HC2526 (peptide)
# chain: CASTPCSMHLAGNASASA
# B41: HC1316 (peptide)
# chain: CAVHGCPLPPAGNASASA
# B42: HC1672 (peptide)
# chain: CAEEECSQHLAGNASASA
# B43: EK2 (peptide)
# chain: CAGDRVYIHPAGNASASA
# B44: HC1715 (peptide)
# chain: CAMEHCSQHLAGNASASA
# Molecular target: furin, P09958
# Sequence (P09958 whole entry): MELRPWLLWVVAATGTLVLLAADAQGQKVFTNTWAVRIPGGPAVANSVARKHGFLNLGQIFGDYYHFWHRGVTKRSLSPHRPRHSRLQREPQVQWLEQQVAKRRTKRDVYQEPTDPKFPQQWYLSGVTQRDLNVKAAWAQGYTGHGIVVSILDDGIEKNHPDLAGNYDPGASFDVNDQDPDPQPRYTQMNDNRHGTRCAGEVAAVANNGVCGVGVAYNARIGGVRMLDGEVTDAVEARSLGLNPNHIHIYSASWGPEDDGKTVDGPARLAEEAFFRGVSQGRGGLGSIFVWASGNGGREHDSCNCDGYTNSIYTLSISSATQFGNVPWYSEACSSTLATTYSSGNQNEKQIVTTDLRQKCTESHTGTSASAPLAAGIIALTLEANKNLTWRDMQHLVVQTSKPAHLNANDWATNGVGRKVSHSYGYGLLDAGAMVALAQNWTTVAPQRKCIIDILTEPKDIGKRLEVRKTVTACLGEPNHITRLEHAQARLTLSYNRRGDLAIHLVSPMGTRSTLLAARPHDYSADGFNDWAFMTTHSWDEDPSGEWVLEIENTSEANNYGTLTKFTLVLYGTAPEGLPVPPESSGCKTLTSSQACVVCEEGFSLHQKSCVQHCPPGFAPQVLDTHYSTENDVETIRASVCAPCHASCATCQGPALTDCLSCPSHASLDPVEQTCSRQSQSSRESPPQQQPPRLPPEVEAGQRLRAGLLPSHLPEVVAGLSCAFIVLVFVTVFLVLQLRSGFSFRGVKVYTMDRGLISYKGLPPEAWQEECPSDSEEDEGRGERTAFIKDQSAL
# Assay: furin cleavage Z-score vs untreated control; higher = more cleavage, active = 3.5 or more, inactive = 1 or less, 8 variable residues between constant flanks
# Method: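 Multiplexed peptide-cDNA fusion cleavage assay. 8-mer variable peptides flanked by constant Cys-Ala (N-term) and Ala-Gly-Asn-Ala-Ser-Ala-Ser-Ala (C-term) and conjugated to a cDNA oligonucleotide were bead-immobilised via the N-terminus. They were treated with purified furin at a 1:10 enzyme:substrate ratio in 50 mM HEPES pH 7.5, 1 mM CaCl2, 100 mM NaCl for 7.5, 15 or 30 min. Released cDNA was counted by next-generation sequencing, and log counts versus no-furin controls were lowess-adjusted and converted to robust Z-scores.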
Sequence,furin cleavage Z-score (7.5 min),furin cleavage Z-score (15 min),furin cleavage Z-score (30 min)
B1,-0.725 (inactive),-0.656 (inactive),-1.12 (inactive)
B2,0.193 (inactive),-0.206 (inactive),-0.0766 (inactive)
B3,7.37 (active),9.91 (active),7.3 (active)
B4,3.24,5.07 (active),6.59 (active)
B5,6.8 (active),6.5 (active),6.23 (active)
B6,1.92,5.11 (active),6.08 (active)
B7,-1.67 (inactive),-0.512 (inactive),-0.588 (inactive)
B8,-0.592 (inactive),-0.739 (inactive),-1.25 (inactive)
B9,-1.24 (inactive),-1.44 (inactive),-1.84 (inactive)
B10,2.23,-1.03 (inactive),1.18
B11,-0.915 (inactive),-0.282 (inactive),0.0526 (inactive)
B12,-0.962 (inactive),0.134 (inactive),-0.522 (inactive)
B13,1.19,0.0945 (inactive),0.538 (inactive)
B14,0.073 (inactive),0.723 (inactive),-1.2 (inactive)
B15,-0.691 (inactive),-0.187 (inactive),-3.21 (inactive)
B16,-1.89 (inactive),-0.15 (inactive),-1.34 (inactive)
B17,6.54 (active),9.21 (active),5.81 (active)
B18,8.83 (active),12.7 (active),10.3 (active)
B19,-2.76 (inactive),0.234 (inactive),0.846 (inactive)
B20,-0.364 (inactive),0.099 (inactive),-0.282 (inactive)
B21,5.47 (active),5.56 (active),8.18 (active)
B22,7.71 (active),8.41 (active),8.69 (active)

Sequence,furin cleavage Z-score (7.5 min),furin cleavage Z-score (15 min),furin cleavage Z-score (30 min)
B23,-0.629 (inactive),-0.0116 (inactive),0.458 (inactive)
B24,-0.725 (inactive),-0.173 (inactive),0.000165 (inactive)
B25,1.01,0.491 (inactive),0.363 (inactive)
B26,-0.334 (inactive),-0.703 (inactive),-0.0413 (inactive)
B27,0.847 (inactive),-0.78 (inactive),0.791 (inactive)
B28,-1.51 (inactive),-0.366 (inactive),0.122 (inactive)
B29,0.478 (inactive),0.668 (inactive),0.28 (inactive)
B30,0.12 (inactive),-1.47 (inactive),-1.48 (inactive)
B31,-0.652 (inactive),-1.38 (inactive),-0.581 (inactive)
B32,0.261 (inactive),-0.013 (inactive),0.099 (inactive)
B33,0.813 (inactive),-0.669 (inactive),1.86
B34,-1.13 (inactive),-0.942 (inactive),-0.54 (inactive)
B35,9.83 (active),9.81 (active),7.5 (active)
B36,1.87,1.35,3.96 (active)
B37,11.2 (active),13.8 (active),9.92 (active)
B38,0.763 (inactive),-0.054 (inactive),0.871 (inactive)
B39,6.98 (active),8.16 (active),8.51 (active)
B40,0.123 (inactive),0.577 (inactive),0.242 (inactive)
B41,-0.297 (inactive),0.367 (inactive),0.0305 (inactive)
B42,0.0201 (inactive),1.31,0.995 (inactive)
B43,-0.225 (inactive),-0.247 (inactive),-0.383 (inactive)
B44,-0.776 (inactive),-0.0908 (inactive),0.617 (inactive)
